Results reported in the supplement of paper PMC12819154, “High-throughput peptide-centric local stability assay extends protein–ligand identification to membrane proteins, tissues and bacteria” (Nature Structural & Molecular Biology, 2025).

These targets were tested with CN[C@@H]1C[C@H]2O[C@@](C)([C@@H]1OC)n1c3ccccc3c3c4c(c5c6ccccc6n2c5c31)C(=O)NC4 [staurosporine] (assay: log2 fold change of tryptic peptide abundance, ligand vs vehicle (limited proteolysis) (log2 ratio); higher = more trypsin-susceptible (destabilized)). Conditions: ligand concentration: 20 uM; sample: K562 cleared lysate; digestion: 4 min, 22 C (HT-PELSA RT4min, Orbitrap Astral).

UniProt Q96S94, sequence (Q96S94 whole entry): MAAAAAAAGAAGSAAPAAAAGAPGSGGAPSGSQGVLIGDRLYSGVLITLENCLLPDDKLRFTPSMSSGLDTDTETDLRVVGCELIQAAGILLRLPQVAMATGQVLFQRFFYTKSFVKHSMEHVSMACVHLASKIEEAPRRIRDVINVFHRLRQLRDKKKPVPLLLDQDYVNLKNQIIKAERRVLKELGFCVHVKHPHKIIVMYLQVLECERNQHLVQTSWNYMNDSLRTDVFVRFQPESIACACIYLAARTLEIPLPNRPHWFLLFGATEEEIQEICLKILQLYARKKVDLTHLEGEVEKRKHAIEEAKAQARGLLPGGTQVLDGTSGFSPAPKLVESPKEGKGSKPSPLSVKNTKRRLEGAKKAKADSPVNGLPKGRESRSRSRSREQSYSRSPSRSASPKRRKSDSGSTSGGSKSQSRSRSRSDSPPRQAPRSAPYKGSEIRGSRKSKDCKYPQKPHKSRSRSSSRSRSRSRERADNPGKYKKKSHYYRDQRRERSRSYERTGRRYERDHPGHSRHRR
UniProt P78527, sequence (P78527 whole entry): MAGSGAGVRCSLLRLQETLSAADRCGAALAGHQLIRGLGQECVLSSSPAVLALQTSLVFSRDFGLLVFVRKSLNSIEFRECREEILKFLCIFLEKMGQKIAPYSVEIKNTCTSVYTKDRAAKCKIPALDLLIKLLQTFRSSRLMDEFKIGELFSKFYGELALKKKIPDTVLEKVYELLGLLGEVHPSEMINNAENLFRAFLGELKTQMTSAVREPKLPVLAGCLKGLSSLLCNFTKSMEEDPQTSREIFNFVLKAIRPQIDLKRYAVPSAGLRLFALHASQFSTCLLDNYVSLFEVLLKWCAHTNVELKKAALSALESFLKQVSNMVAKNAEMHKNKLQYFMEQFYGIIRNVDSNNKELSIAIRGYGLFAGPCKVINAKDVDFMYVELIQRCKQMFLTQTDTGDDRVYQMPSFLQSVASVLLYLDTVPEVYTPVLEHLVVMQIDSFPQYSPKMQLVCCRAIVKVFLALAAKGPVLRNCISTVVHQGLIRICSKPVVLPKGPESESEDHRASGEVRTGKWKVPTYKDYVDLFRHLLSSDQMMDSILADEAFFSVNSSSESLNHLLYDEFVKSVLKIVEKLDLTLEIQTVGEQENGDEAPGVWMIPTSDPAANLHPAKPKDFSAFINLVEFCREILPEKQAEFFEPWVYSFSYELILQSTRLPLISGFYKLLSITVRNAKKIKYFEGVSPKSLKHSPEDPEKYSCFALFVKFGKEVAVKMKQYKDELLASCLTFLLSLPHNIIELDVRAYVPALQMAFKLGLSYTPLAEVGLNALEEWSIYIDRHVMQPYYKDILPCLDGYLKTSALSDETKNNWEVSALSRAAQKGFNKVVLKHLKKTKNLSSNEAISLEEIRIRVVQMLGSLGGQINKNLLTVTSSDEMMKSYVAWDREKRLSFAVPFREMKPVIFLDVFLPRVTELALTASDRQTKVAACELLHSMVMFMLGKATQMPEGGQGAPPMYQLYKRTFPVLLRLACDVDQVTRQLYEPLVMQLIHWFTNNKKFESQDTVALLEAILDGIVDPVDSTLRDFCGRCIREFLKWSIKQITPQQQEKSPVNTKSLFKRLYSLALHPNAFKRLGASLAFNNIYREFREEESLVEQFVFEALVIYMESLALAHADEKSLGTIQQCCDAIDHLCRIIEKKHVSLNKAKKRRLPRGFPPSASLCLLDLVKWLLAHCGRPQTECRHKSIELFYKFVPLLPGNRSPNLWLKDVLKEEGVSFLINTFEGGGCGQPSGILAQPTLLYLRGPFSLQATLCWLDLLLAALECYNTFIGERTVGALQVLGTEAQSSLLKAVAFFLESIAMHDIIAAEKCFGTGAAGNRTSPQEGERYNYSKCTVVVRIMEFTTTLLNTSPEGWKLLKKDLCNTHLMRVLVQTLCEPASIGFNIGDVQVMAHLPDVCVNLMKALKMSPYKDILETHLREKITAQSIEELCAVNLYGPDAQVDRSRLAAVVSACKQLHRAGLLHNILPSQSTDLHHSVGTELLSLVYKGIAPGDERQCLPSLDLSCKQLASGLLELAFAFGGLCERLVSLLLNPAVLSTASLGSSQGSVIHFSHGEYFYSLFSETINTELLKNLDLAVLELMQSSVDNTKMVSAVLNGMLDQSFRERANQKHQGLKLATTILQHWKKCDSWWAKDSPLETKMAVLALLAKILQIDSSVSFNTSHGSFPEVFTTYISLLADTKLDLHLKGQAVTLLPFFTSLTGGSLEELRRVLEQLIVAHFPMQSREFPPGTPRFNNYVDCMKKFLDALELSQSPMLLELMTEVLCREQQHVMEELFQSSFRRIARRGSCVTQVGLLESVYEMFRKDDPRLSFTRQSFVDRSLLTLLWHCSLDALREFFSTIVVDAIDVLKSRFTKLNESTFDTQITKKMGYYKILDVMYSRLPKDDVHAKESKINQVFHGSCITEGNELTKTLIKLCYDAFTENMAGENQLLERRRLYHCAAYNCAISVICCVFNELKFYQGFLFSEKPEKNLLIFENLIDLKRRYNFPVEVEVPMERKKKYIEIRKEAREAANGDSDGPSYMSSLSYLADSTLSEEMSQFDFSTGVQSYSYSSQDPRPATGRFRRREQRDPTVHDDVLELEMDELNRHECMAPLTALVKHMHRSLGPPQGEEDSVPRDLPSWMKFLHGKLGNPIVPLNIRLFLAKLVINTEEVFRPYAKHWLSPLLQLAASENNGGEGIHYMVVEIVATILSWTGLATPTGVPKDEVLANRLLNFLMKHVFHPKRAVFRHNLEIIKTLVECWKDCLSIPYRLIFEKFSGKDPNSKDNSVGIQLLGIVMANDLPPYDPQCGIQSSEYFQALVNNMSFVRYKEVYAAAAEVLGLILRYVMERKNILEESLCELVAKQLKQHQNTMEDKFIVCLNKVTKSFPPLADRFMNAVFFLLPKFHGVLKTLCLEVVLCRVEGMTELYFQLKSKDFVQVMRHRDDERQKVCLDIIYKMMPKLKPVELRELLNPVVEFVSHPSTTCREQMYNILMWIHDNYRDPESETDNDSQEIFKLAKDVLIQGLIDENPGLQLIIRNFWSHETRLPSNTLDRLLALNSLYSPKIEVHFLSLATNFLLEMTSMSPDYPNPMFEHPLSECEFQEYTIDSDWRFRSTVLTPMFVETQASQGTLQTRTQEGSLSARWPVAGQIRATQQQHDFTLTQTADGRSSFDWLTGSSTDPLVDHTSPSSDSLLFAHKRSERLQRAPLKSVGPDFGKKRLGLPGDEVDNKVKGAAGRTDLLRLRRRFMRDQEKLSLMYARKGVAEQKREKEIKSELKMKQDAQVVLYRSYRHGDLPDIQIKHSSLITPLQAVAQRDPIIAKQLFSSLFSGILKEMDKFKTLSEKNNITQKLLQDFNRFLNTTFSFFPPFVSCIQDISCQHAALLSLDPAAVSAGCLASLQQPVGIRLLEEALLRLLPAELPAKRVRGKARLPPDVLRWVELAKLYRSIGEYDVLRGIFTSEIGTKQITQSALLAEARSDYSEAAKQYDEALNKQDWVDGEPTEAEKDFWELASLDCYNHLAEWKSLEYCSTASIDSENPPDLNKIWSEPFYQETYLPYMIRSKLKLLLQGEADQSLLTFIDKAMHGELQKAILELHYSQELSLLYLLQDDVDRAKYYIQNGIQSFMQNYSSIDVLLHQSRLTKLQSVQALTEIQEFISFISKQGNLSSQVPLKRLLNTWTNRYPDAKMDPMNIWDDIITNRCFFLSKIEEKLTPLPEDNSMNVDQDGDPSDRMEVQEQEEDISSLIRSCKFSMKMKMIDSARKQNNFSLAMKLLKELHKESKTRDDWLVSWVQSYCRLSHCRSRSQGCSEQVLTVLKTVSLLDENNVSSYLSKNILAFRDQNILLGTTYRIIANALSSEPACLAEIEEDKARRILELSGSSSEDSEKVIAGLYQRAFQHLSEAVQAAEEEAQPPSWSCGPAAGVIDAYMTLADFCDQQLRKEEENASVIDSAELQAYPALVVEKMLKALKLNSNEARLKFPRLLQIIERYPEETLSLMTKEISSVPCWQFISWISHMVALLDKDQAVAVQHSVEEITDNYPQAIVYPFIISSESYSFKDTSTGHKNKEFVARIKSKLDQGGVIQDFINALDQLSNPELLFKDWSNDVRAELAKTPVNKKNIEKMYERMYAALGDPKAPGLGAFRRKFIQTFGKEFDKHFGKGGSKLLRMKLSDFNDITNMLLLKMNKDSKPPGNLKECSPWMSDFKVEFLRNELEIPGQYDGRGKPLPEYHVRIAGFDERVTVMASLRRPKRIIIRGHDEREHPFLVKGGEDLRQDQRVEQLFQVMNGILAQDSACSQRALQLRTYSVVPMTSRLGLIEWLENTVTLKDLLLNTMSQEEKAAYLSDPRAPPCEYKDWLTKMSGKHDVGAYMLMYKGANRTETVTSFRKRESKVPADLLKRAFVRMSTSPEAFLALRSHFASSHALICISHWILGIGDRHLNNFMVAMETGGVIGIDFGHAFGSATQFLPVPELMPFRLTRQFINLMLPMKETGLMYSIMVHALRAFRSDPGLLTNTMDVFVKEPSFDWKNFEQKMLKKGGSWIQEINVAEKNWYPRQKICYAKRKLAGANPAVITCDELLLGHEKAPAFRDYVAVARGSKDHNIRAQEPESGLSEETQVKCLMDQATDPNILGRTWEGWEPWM
UniProt Q10713, sequence (Q10713 whole entry): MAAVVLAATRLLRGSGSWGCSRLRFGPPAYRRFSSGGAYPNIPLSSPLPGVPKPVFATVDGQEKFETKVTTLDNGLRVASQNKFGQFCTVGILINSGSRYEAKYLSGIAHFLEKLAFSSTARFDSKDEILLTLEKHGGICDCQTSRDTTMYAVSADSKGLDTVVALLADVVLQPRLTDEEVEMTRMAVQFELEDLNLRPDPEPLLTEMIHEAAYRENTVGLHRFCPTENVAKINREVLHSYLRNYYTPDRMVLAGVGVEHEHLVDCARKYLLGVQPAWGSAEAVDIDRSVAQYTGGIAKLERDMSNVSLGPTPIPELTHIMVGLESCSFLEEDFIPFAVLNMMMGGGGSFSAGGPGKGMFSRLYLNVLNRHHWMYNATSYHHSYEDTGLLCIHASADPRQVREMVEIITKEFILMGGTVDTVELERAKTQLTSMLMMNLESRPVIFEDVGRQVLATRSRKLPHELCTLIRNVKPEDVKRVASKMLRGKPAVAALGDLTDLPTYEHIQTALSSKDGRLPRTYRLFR

Target | log2 fold change
HERC2 (peptide sequence: TLHSLTQWNGLINK, peptide start residue: 2152) (UniProt O95714) | -0.746
PRKAR1A (peptide sequence: ILMGSTLR, peptide start residue: 234) (UniProt P10644) | 0.333
UniProt Q99759 (peptide sequence: SPSAPINWR, peptide start residue: 355) | -2.28
SRRM1 (peptide sequence: KETESEAEDNLDDLEK, peptide start residue: 870) (UniProt Q8IYB3) | 1.54
LATS1 (peptide sequence: QQSASYIPK, peptide start residue: 1021) (UniProt O95835) | -2.87
NEK9 (peptide sequence: TLNIFLTK, peptide start residue: 179) (UniProt Q8TD19) | -0.436
UniProt Q13043 (peptide sequence: ATATQLLQHPFVR, peptide start residue: 270) | -3.53
PUS1 (peptide sequence: GYAPESVLER, peptide start residue: 307) (UniProt Q9Y606) | -0.403
MAPK11 (peptide sequence: ILDFGLAR, peptide start residue: 166) (UniProt Q15759) | -1.18
DTNBP1 (peptide sequence: YEDTWAALHRR, peptide start residue: 55) (UniProt Q96EV8) | -0.512
TRMT1 (peptide sequence: RNVQLNDVAHLVQPSQADAR, peptide start residue: 195) (UniProt Q9NXH9) | 0.782
UniProt P0DMV8 (peptide sequence: LLQDFFNGR, peptide start residue: 349) | 0.293
CCNB2 (peptide sequence: VAAAASCLSQK, peptide start residue: 308) (UniProt O95067) | -1.57
RPL18A (peptide sequence: ARAHSIQIMKVEEIAASK, peptide start residue: 119) (UniProt Q02543) | 0.524
NQO1 (peptide sequence: SIPTDNQIK, peptide start residue: 263) (UniProt P15559) | 0.728
UniProt P78527 (peptide sequence: GYGLFAGPCK, peptide start residue: 365) | 0.189
UniProt O00567 (peptide sequence: LIAHAGSLTNLAK, peptide start residue: 308) | 0.316
BRAF (peptide sequence: GYLSPDLSK, peptide start residue: 525) (UniProt P15056) | 0.499
EIF3B (peptide sequence: PRPPTLLSQEQIK, peptide start residue: 706) (UniProt P55884) | 0.691
UniProt P61962 (peptide sequence: LMWIPDTK, peptide start residue: 74) | 0.374
CPOX (peptide sequence: EAEILEVLR, peptide start residue: 439) (UniProt P36551) | -1.06
UniProt Q96G28 (peptide sequence: NIEMQLQAIR, peptide start residue: 117) | 0.282
TNK1 (peptide sequence: VADFGLVRPLGGAR, peptide start residue: 261) (UniProt Q13470) | -3.64
TAOK2 (peptide sequence: ERPPTVIMDLIQR, peptide start residue: 284) (UniProt Q9UL54) | -2.3
CCNL2 (peptide sequence: HSMEHVSMACVHLASK, peptide start residue: 118) (UniProt Q96S94) | -1.06
UniProt Q8N4C8 (peptide sequence: GNALKEDCIAYICR, peptide start residue: 122) | -0.573
CAD (peptide sequence: FLSSAAAVSKEHPVVISK, peptide start residue: 1110) (UniProt P27708) | -0.418
PMPCA (peptide sequence: LYLNVLNR, peptide start residue: 363) (UniProt Q10713) | -0.407
VRK1 (peptide sequence: DILLQGLK, peptide start residue: 322) (UniProt Q99986) | -0.866
